The source made the active and inactive calls.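 How the source made its calls: active means inhibition of at least 50% at 50 µM, meaning an activity change of -50% or lower; inconclusive means inhibition above 30% but under 50% at 50 µM; inactive means inhibition of 30% or less at 50 µM.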
Test: qHTS Assay for Iinhibitors of HIV-1 Budding by Blocking the Interaction of PTAP/TSG101: Hit Validation in Viral Budding Asaay
Conditions: HeLa pNL4-3 HIV-1 budding, supernatant RT activity, 18 h; at 50 µM (top of the series)
Source text: Stages of the HIV-1 replication cycle, specifically virus assembly and release, provide underexploited targets for the development of novel antiviral inhibitors. The late stages of HIV-1 replication are mediated by the Gag precursor protein, Pr55Gag. Expression of Pr55Gag is both necessary and sufficient for the production of virus-like particles from Gag-expressing cells. The Gag protein hijacks key host proteins involved in endocytic machinery of the host cell to promote endosomal processing and viral budding. The budding process requires a direct interaction between a […] (PTAP) motif in the p6 domain of Gag and the cellular endosomal sorting protein known as Tsg101. In this way, the Gag PTAP motif promotes the host cells to recruit viral particles to the plasma membrane where the new viral particles are released, effectively turning the host cells into viral factories. A fluorescence anisotropy assay has been developed to quantitatively measure the PTAP-Tsg101 interaction which can be used to screen for inhibitors of this interaction. In this hit validation assay the readout is the release of reverse transcriptase (RT) activity into the medium of HeLa cells transfected with the full-length HIV-1 molecular clone pNL4-3. RT release from virus-producing cells occurs upon budding of virus from the cell surface. Small molecules that block the PTAP/Tsg101 interaction will reduce RT release. HeLa cells will also be transfected with a luciferase expression vector; compounds that are cytotoxic will reduce luciferase expression. NIH Molecular Libraries Probe Production Network [MLPCN] NIH Chemical Genomics Center [NCGC] MLPCN Grant: 1 R03 MH087464-01A1 PI Name: Dr. Eric Freed, NCI
Virus producing cells were treated with 12.5, 25 & 50 uM of each compound and 18 hr after treatment virus supernatant was collected from the cells. Reverse transcriptase (RT) activity in the virus supernatant is then measured.

Activity change, negative = inhibition, active:
COc1cccc(C(=O)c2sc3nc(-c4ccccc4)cc(C(F)(F)F)c3c2N)c1 -91.8%
O/C=c1\ccc2cccc3nc(C(F)(F)F)nc1c23 -89.5%
COc1cccc2c1C(=O)c1c(O)c3c(c(O)c1C2=O)CC(O)(C(=O)CO)CC3OC1CC(N(C)C)C(O)C(C)O1 (centres undefined) -84%
CN1CCc2c(sc(NC(=O)CSc3ccc(F)cc3)c2-c2nc3ccccc3s2)C1 -59.8%

— PubChem BioAssay AID651603 (National Center for Advancing Translational Sciences (NCATS), 2012)
